MOR-DOR inv ag – inverse agonists of MOR-DOR heterodimerization, primary screen, cell-based, luminescence. cell-based MOR-DOR heterodimer luminescence, inverse agonism. inhibition, % at 9.3 µM. hit rate 0.21% among 340,000; in the data active means inhibition above about 22%, passing the limit was not always enough
HTR5A ag – HTR5A agonists in luminescence cell assay, primary screen, counter-screen for OPRM1-OPRD1 heterodimer agonist project, full-deck HTS. 5-hydroxytryptamine receptor 5A (Homo sapiens), P47898. cell-based. activation, % at 9.3 µM. hit rate 0.61% among 340,000; in the data active means activation mostly above about 9.5%, no sharp cut-off; inactive means mostly below about 7.6%
HTR5A inv ag – HTR5A inverse agonists in luminescence cell assay, primary screen, counter-screen for OPRM1-OPRD1 heterodimer inverse agonist project, full-deck HTS; 5-hydroxytryptamine receptor 5A (Homo sapiens), P47898; HTR5A cell line, inverse agonism; inhibition, % at 9.3 µM; hit rate 0.083% among 340,000; AID 504634, 2011; in the data active means inhibition mostly above about 23%, no sharp cut-off; inactive means mostly below about 18%
OPRM1-OPRD1 ag – agonists of OPRM1-OPRD1 heterodimerization, primary screen, cell-based, luminescence; cells; hit rate 0.3% among 340,000; Mu-type opioid receptor (Homo sapiens) + Delta-type opioid receptor (Homo sapiens), …; activation, % at 9.3 µM; in the data active means activation above about 18%
Bfl-1 A1 inh – caspase 3/7 activation in MEF A1-2A-BIM cells, primary screen, A1 inhibitor project, cell-based, luminescence, HTS. Caspase-Glo 3/7 luminescence, 3 h; percent of clofoctol response, vehicle zero. caspase activation, % (concentration not given with the values). hit rate 0.066% among 330,000;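 active means over half of replicate activation scores above 10%, or exactly half above 10 with the replicate mean above 10; inconclusive means replicate mean below 10 yet half the replicates above 10; inactive means over half of replicates below 10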
Each line names hits and unclear results; the compound was inactive in the other large screens. An excerpt weighted towards active compounds, which were near 1.1% of everything screened.

Cc1cc(-n2c(SCC(=O)NCc3cccs3)nc3n[nH]c(C)c3c2=N)ccc1Cl	HTR5A ag 12
CC(c1ccccc1)n1cc(C(=O)NCC2COc3ccccc3O2)nn1 (centres undefined)	HTR5A ag 12
Cc1ccc2oc(=O)c3cnn(CC(=O)N4CCCc5ccccc54)c3c2c1	HTR5A ag 14
CC(=O)OCCNc1cc(Sc2nc3ccccc3[nH]2)c2nonc2c1[N+](=O)[O-]	MOR-DOR inv ag 35
CCOC(=O)C1(CC2CC2)CCN(Cc2cn[nH]c2-c2ccccc2)CC1	none
Cc1occc1-c1nnc(SCC(=O)Nc2ccccc2N2CCCCC2)n1C	HTR5A ag 9.8
CCN(CC(=O)Nc1c(F)cccc1F)C(=O)c1ccc(Cl)c(S(=O)(=O)N2CCCCC2)c1	none
Cc1nn(C(=O)c2ccco2)c(C)c1Sc1ccccc1	HTR5A ag 11
Cc1nn(C(=O)c2ccco2)c(C)c1Sc1ccc(Br)cc1	none
Cc1ccccc1NS(=O)(=O)c1ccc(OCC(=O)NCc2ccccn2)cc1	none
O=C(CSc1ccsc1[N+](=O)[O-])NC1CCCC1	none
CCOc1ccc(-n2c(SCC(=O)Nc3ccc(Br)cc3)nc3n[nH]c(C)c3c2=N)cc1	Bfl-1 A1 inh 8.4
CN(C(=O)COC(=O)c1ccc(Cl)nc1)C1CCS(=O)(=O)C1 (centres undefined)	none
CN(C)C(CNC(=O)C1CCN(S(=O)(=O)c2ccccc2)CC1)c1ccccc1 (centres undefined)	none
COc1cccc(CN(C)C(=O)CNC(=O)c2ccc(-c3ccccc3)cc2)c1OC	none
CC1CCCCC1NC(=S)Nc1cccc(S(=O)(=O)N(C)C)c1 (centres undefined)	HTR5A ag 10.9
NCCc1c(-c2ccccc2)n(-c2ccccc2)c2ccccc12	HTR5A ag 14.3 (no result: Bfl-1 A1 inh)
Fc1ccccc1N1CCN(Cc2cc(-c3ccccc3)on2)CC1	none
Cc1nc(SCC(=O)NNC(=O)c2ccc(F)cc2)c2ccccc2n1	HTR5A ag 12.8
CCOC(=O)CSc1nnc(Cn2c(=O)sc3ccccc32)n1C	HTR5A ag 11
CCOc1ccc(C(=O)N2CCN(Cc3ccccc3)CC2)cc1	none
O=C(COc1cccc(Br)c1)N/N=C1\CCCc2ccccc21	HTR5A ag 14
COc1ccc(CNC(=O)COC(=O)c2c(NC(C)=O)sc(C)c2C)cc1	HTR5A ag 14
Cc1ccc(S(=O)(=O)NCC(=O)OCC(=O)c2ccc(S(=O)(=O)N3CCCCC3)cc2)cc1C	MOR-DOR inv ag 77, HTR5A inv ag 42 (no result: Bfl-1 A1 inh)
COc1ccc(C)cc1NC(=O)CSc1nnc(-c2cc3cccc(OC)c3o2)n1N	HTR5A ag 12.8
CC1CC(C)CN(c2ccc(NS(=O)(=O)c3ccccc3)cc2C(=O)O)C1 (centres undefined)	none
O=C(CS(=O)c1ccc(C(F)(F)F)cc1[N+](=O)[O-])Oc1ccccc1 (centres undefined)	Bfl-1 A1 inh 9.2
Cc1cccc(S(=O)(=O)Nc2ccc(-c3cn4ccccc4n3)cc2)c1	none
COc1ccc2nc(C)cc(N/N=C/c3ccccc3)c2c1	OPRM1-OPRD1 ag 21.2
C/C(=N/NS(=O)(=O)c1ccc(C)cc1)c1ccc2c(c1)OCO2	none
Cc1ccccc1NC(=O)COc1coc(CN2CCCc3ccccc32)cc1=O	none
On1ccccc1=S	MOR-DOR inv ag active
c1ccc(N2CCN(CC3CCCCC3)CC2)cc1	none
COc1nc(OC)nc(N2CCC(NC(=O)C(Cc3ccc(C(C)C)cc3)NC(C)=O)CC2)n1 (centres undefined)	HTR5A ag 10.5
CC(C)c1ccc2[nH]c(O)c(N=NC(=O)c3cccc(S(=O)(=O)Nc4ccc(Cl)cc4)c3)c2c1	Bfl-1 A1 inh 13
Cn1nc(C(=O)OCC(=O)N2CCc3ccccc32)c2ccccc2c1=O	none
CCC(=O)Nc1ccc(Cl)c(NC(=O)c2ccc([N+](=O)[O-])cc2)c1	HTR5A ag 11.5
O=C(Nc1ccccc1)/C(=C/c1cccc(Br)c1)NC(=O)c1ccco1	none
Cn1cc(CN2CCC(n3nccc3NC(=O)CCc3ccccc3)CC2)cn1	HTR5A ag 10.4
Cc1ccc(Nc2nc(-c3ccc(S(=O)(=O)N4CCCC4)cc3)cs2)cc1C	HTR5A ag 10
CC(=O)c1ccccc1NC(=O)COC(=O)Cc1cccc(C(F)(F)F)c1	none
O=C(NCC1COc2ccccc2O1)c1cn(Cc2ccc(F)cc2)nn1 (centres undefined)	HTR5A ag 13
COc1cc(OC)c(C(=O)Nc2ccc(S(=O)(=O)N3CCCCC3)cc2)cc1OC	none
Cc1nc2ccccc2n1S(=O)(=O)c1ccc(S(=O)(=O)N2CCCCCC2)cc1	HTR5A ag 14.3
O=C1COc2ccc(C(=O)COC(=O)CNC(=O)c3ccco3)cc2N1	none
N#Cc1ccc(COc2cccc3cccnc23)cc1	HTR5A ag 14
Cc1ccc(NC(=O)C(C)OC(=O)c2n[nH]c3ccccc23)cc1 (centres undefined)	none
O=C(Nc1ccc(N2CCN(C(=O)c3ccc(Cl)cc3)CC2)cc1)c1ccc(Br)o1	none
C/C(=N\NS(=O)(=O)c1ccc(Cl)c([N+](=O)[O-])c1)c1cc2ccccc2o1	none
OC1(c2ccc(F)cc2)CN(c2ccccc2)C2=[N+]1CCS2 (centres undefined)	none
COc1ccc(S(=O)(=O)N(Cc2ccccc2)Cc2nc3ccccc3c(=O)[nH]2)cc1	none
Cc1noc(C)c1Cc1ccc(O)cc1	HTR5A ag 14
CC(C)CNC(=O)COC(=O)c1c2c(nc3ccccc13)/C(=C\c1cccs1)CC2	OPRM1-OPRD1 ag 20.7 (no result: Bfl-1 A1 inh)
COc1cc2c(cc1NC(=O)C(C)N1CCN(S(=O)(=O)c3ccc(C)c(C)c3)CC1)oc1ccccc12 (centres undefined)	none
CCc1cc2c(=O)c(-c3cnn(-c4ccccc4)c3)c(C)oc2cc1OCC(=O)Nc1cccc(C)c1	Bfl-1 A1 inh 7.9
Cc1c(C=O)c2ccccn2c1C(=O)c1ccccc1Cl	none
CC1(C)C[C@H](O)[C@]2(CO)[C@H](O)C[C@]3(C)C(=CCC4[C@@]5(C)CC[C@H](O)C(C)(C)C5CC[C@]43C)[C@@H]2C1 (some centres undefined)	Bfl-1 A1 inh 13.7
Nc1c(Cl)cc(C2=NCCn3c2c2ccc(C(F)(F)F)cc2[n+]3[O-])cc1Cl	none
COc1ccc(/C=N/n2cnc3c([nH]c4ccccc43)c2=O)cc1COc1ccccn1	none (no result: MOR-DOR inv ag, HTR5A ag, HTR5A inv ag, OPRM1-OPRD1 ag)
CCN1C[C@@H]2[C@@H]3C(=O)N(C)C(=O)[C@@H]3[C@](CC)(C(=O)OC)N2C1=NC	none (no result: Bfl-1 A1 inh)
CN(C)S(=O)(=O)c1ccc(N2CCCC2)c(C(=O)OCC(=O)NC2(C#N)CCCCC2)c1	none
COc1cc2c(cc1NC(=O)C(C)OC(=O)c1ccc(S(=O)(=O)Nc3ccccc3Cl)cc1)oc1ccccc12 (centres undefined)	HTR5A ag 12.6
CCn1c(O)c(/C=N/N=C/c2ccccc2)c2ccc(C3=NNC(=O)CC3)cc21	HTR5A ag 12.7 (no result: Bfl-1 A1 inh)
COc1cc2sc(NC(=O)c3ccco3)nc2cc1Cl	HTR5A ag 9.9
Cc1nccn1CC(=O)N/N=C/c1ccccc1O	none

Bioassay records: PubChem BioAssay, several laboratories
